Reference: article PMC5540273 (PLoS ONE, 2017)

What follows are molecules tested on S6K1. Conditions: concentration: 1 μM, replicates: in singlicate; n = 1.
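Also: KINOMEscan kinase panel screen.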

Point of comparison: `Cl.Oc1cccc(Nc2ccnc3cc(-c4ccncc4)ccc23)c1` [GW494601], “%Inh” value 0%. Against it:
- Cc1cccc(-c2nc(-c3ccc(S(C)(=O)=O)cc3)sc2-c2ccncc2)c1 — higher, 12%
- CN1c2ccc(CNc3ccc(F)cc3)cc2-c2c(cnn2C)S1(=O)=O — the same, 0%
- O=C1Cc2cc(Nc3nc(NCc4cccc(S(=O)(=O)C(F)(F)F)c4)ncc3C(F)(F)F)ccc2N1 — the same, 0%
- COc1cc2c(cc1OC[C@@H](O)CO)ncc1c3ccc(C#N)cc3[nH]c21 — higher, 40%
- COc1ccc(S(=O)(=O)NC2CCN(c3cc(C)nc(Nc4cccc(C#N)c4)n3)CC2)cc1.O=C(O)C(F)(F)F [GSK1653539] — the same, 0%
- [2H]C([2H])(c1cccc(C(F)(F)F)c1C)n1ccn2c(=O)nc(N3CCOCC3)cc12 [GSK2336394] — higher, 12%
- Cc1cccc(-c2nc(Nc3ccc4ncsc4c3)c3ccccc3n2)n1 [GW867588] — the same, 0%
- COc1cc2ncn(-c3cc(OCc4sccc4Cl)c(C(N)=O)s3)c2cc1OC [GSK448459] — higher, 3%
- CCc1ccnc(/C=C/c2n[nH]c3cc(Sc4ccccc4C(=O)NC)ccc23)c1 — higher, 6%
- C[C@@H](Oc1cc(-n2cnc3ccc(NC(=O)NC(C)(C)C)cc32)sc1C(N)=O)c1ccccc1Cl [GSK346294] — the same, 0%
- COc1cc2c(cc1OCCN1CCN(C)CC1)ncc1c3ccc(C#N)cc3[nH]c21 — higher, 53%
- COCCNC(=O)c1ccc(-c2cc(C(=O)NC3CC3)cc(F)c2C)cc1 [GW868318] — higher, 29%
- COc1cc(Nc2nccc(N3CCC(NC(=O)c4cccc(NC(C)=O)c4)C3)n2)cc(OC)c1OC (centres unmarked) [GSK1379754] — higher, 10%
- CN1c2ccc(NCc3ccc(F)cc3)cc2-c2c(cnn2C)S1(=O)=O — higher, 10%
- Cc1nnc(-c2ccc3ncc(-c4ccc(S(C)=O)cc4)n3c2)o1 (centres unmarked) — the same, 0%
- O=C(NCCCN1CCOCC1)c1cccc(Nc2nccc(Nc3ccc(Oc4ccccc4)cc3)n2)c1 [GW663929] — the same, 0%
- Cc1cccc(Cn2ccn3c(=O)cc(N4CCOCC4)nc23)c1 [GSK2297542] — higher, 6%
- Nc1nc(-c2ccc3c(N)n[nH]c3c2)cc(N2CCCC2)n1 [GSK2227430] — the same, 0%
- Fc1ccc(-c2ncn(CCCN3CCOCC3)c2-c2cccnc2)cc1 [SB-211743] — the same, 0%
- O=C(NOCC1CC1)c1ccc(F)c(F)c1Nc1ccc(I)cc1Cl — the same, 0%
- NS(=O)(=O)c1cccc(-c2ccc3ncc(N4CCOCC4)nc3c2)c1 [GSK1535721] — higher, 10%
- Cn1ccc2ncnc(Oc3ccc(NC(=O)Nc4ccncc4)c(Cl)c3)c21 — the same, 0%
- NS(=O)(=O)c1cccc(-c2ccc3nccc(-c4cccc(S(N)(=O)=O)c4)c3c2)c1 [GW867253] — higher, 16%
- CCc1nc(-c2cccc(C)c2)c(-c2ccnc(NCc3ccccc3)c2)s1 — higher, 4%
- O=C(Nc1cccc(-c2nn3ncccc3c2-c2ccnc(Nc3cccc(C(F)(F)F)c3)n2)c1)c1c(F)cccc1F [GSK299495] — the same, 0%
- O=c1cc(N2CCOCC2)nc2n(Cc3cccc(F)c3)ccn12 [GSK2297430] — the same, 0%
- O=C1NC(=O)C(N2CCc3ccccc32)=C1c1cccc(Cl)c1 [SB-408010] — the same, 0%
- COc1ccc(COc2cc(-n3cnc4ccccc43)sc2C(N)=O)cc1 [GSK1024304] — the same, 0%
- COc1ccc(Nc2ncc(C#N)c(Nc3ccccc3C(N)=O)n2)cc1N1CCN(C)CC1.Cl [GSK1558669] — higher, 99.9%
- Cc1cn2c(=O)cc(N3CCOCC3)nc2n1Cc1cccc(Cl)c1Cl [GSK2334006] — higher, 3%
- N#Cc1c(N2CCOCC2)sc(-c2ccn[nH]2)c1-c1ccc(Cl)cc1 — higher, 7%
- N#Cc1ccc(-c2cc(-c3c[nH]nc3-c3ccccn3)ccn2)cc1 [GW693028] — higher, 4%
- Cc1nnc(-c2ccc3occ(-c4ccc(C(C)O)cc4)c3c2)o1 (centres unmarked) — the same, 0%
- Cc1c(Cn2c(C)nn3c(=O)cc(N4CCOC(C)C4)nc23)cccc1C(F)(F)F (centres unmarked) [GSK2344444] — higher, 9%
